BaF3 parental: counter-screen for JAK2V617F inhibitors: parental Ba/F3 viability inhibitors; inhibition, % at 5.6 µM; CellTiter-Glo ATP luminescence; 220,000 tested, 1.1% active;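 active means inhibition above a per-campaign cutoff, the mean inhibition of all tested compounds plus 3 SD, cut at about 27% in these data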;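 further: 0% = DMSO wells and 100% = JAK Inhibitor I control wells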
aSyn 5UTR inh: MLPCN primary screen, SNCA 5' untranslated region; inhibition, % (tested at 7.5 µM); 300,000 tested, 0.82% active; AID 1813; alpha-synuclein 5'UTR reporter, inhibitor activity; in the data active means inhibition above about 60%;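 further: H4 neuroglioblastoma cells stably carrying SNCA 5'UTR luciferase fusion; 0% = DMSO wells and 100% = positive control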
Ba/F3 V617F tox: lowers viability of Ba/F3 cells expressing EpoR and JAK2V617F | AID 1446 | ATP luminescence | 220,000 tested, 1.1% active | inhibition, % at 5.6 µM;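 active means inhibition above the campaign mean plus 3 SD over all tested compounds, cut at about 24% in these data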;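 further: cytokine-independent growth of Ba/F3 cells driven by EpoR plus mutant JAK2; 0% = DMSO-treated cells and 100% = JAK inhibitor I control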
KLF5 inhibitor: inhibitors of KLF5 expression. AID 1700. inhibition, % at 5 µM. DLD-1 KLF5 promoter-luciferase reporter, luminescence. 290,000 tested, 0.23% active;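 active means inhibition above a per-plate limit of that plate's mean compound inhibition plus 3 SD, cut at about 60% in these data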;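 further: 0% = DMSO wells and 100% = LY294002 at 200 µM; higher means less KLF5 promoter-driven luciferase light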
APP transl inh: APP translation inhibition | SH-SY5Y APP 5'UTR-luciferase reporter, luminescence | inhibition, % at 2 µM | 190,000 tested, 0.82% active;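 active means inhibition above a set limit, derived from the sample mean plus 3 SD, cut at about 45% in these data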
IEC-6 tox: IEC-6 cytotoxicity, counter-screen for KLF5 inhibitors; inhibition, % at 5 µM; 290,000 tested, 0.78% active; AID 1825; luminescence viability; in the data active means inhibition above about 22%;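 further: 0% = plate median of test compound wells and 100% = cytotoxic reference compound wells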
The depositor's hits bear a star. Only some compounds are listed: those with a hit (about 2.2% of all), similar ones and a draw of the others.

Cc1ccc(C(=O)Nc2nnc(SCC(=O)N3CCCc4ccccc43)s2)cc1 was read as BaF3 parental 7, aSyn 5UTR inh 74*, Ba/F3 V617F tox 2, KLF5 inhibitor -36, APP transl inh -59 and IEC-6 tox -4.
`CN(C[C@H](Cc1ccccc1)N(C[C@@H](CC1CCCCC1)N(CCc1ccccc1)N=O)N=O)N=O` gave BaF3 parental 3, aSyn 5UTR inh 26, Ba/F3 V617F tox -2, KLF5 inhibitor -13, APP transl inh -4 and IEC-6 tox 4.
`COC(=O)c1c(NC(=O)Cc2ccccc2)sc2c1CCN(C(C)C)C2` gave aSyn 5UTR inh 4, KLF5 inhibitor -13 and IEC-6 tox 0.
Screening Cc1ccc(C)c(N=Nc2ccc(O)c3ncccc23)c1 returned BaF3 parental 4, aSyn 5UTR inh 33, Ba/F3 V617F tox -2, KLF5 inhibitor -44, APP transl inh 33 and IEC-6 tox 12.
`O=[N+]([O-])c1cccc(S(=O)(=O)NC2CC3CCC2C3)c1` (centres undefined) gave aSyn 5UTR inh 4, KLF5 inhibitor -11 and IEC-6 tox 6.
`CCOc1ccc(NC(=O)CSc2nnc(-c3cc(C)[nH]n3)n2N)cc1` gave aSyn 5UTR inh 1, KLF5 inhibitor -64 and IEC-6 tox -4.
CCOC(=O)c1cc(S(=O)(=O)N(C)Cc2ccccc2)cn1C was read as aSyn 5UTR inh 15, KLF5 inhibitor -7 and IEC-6 tox -6.
For COc1ccc(CC(=O)NCC2CCCN(Cc3ccccc3Cl)C2)cc1 (centres undefined) the results were aSyn 5UTR inh -5, KLF5 inhibitor -11 and IEC-6 tox -7.
N/C(=N\OC(=O)c1ccccc1Cl)c1ccncc1 was read as BaF3 parental 2, aSyn 5UTR inh -107, Ba/F3 V617F tox -4, KLF5 inhibitor -137, APP transl inh -94 and IEC-6 tox 2.
Cc1ccc(NC(=O)CCCc2ccccc2)c([N+](=O)[O-])c1 was read as aSyn 5UTR inh -76, KLF5 inhibitor -61 and IEC-6 tox -2.
O=S(=O)(c1ccc2c(c1)OCCO2)N1CCN(c2ncnc3sccc23)CC1 was read as BaF3 parental 78*, aSyn 5UTR inh -9, Ba/F3 V617F tox 44*, KLF5 inhibitor 11, APP transl inh -1 and IEC-6 tox 9.
Screening Cc1nc2sc(-c3ccccc3)cc2c(=O)n1N returned BaF3 parental 4, aSyn 5UTR inh 75*, Ba/F3 V617F tox 4, KLF5 inhibitor 6 and IEC-6 tox 7.
For Cc1ccc(C(C)C)c(OCc2ccc(C(=O)N/N=C/c3ccc(O)cc3O)cc2)c1 the results were BaF3 parental 6, aSyn 5UTR inh 96*, Ba/F3 V617F tox 3, KLF5 inhibitor 47, APP transl inh 75* and IEC-6 tox 11.
CN1/C(=C\C(=O)CSc2nncn2C)C(C)(C)c2ccccc21 was read as BaF3 parental 47*, aSyn 5UTR inh 7, Ba/F3 V617F tox 37*, KLF5 inhibitor -30, APP transl inh 17 and IEC-6 tox 2.
CN1/C(=C\C=C(/C#N)C(=O)Nc2ccccc2F)C(C)(C)c2ccccc21 was read as BaF3 parental 7, aSyn 5UTR inh 25, Ba/F3 V617F tox -1, KLF5 inhibitor -39, APP transl inh -18 and IEC-6 tox 1.
For COc1ccc(OCc2cccc(C(=O)Nc3cc(C)on3)c2)cc1 the results were BaF3 parental 1, aSyn 5UTR inh 66*, Ba/F3 V617F tox 1, KLF5 inhibitor 39, APP transl inh -66 and IEC-6 tox -2.
For COc1ccc(NC(=O)CN(C)C(=O)CCCSc2nc3ccccc3[nH]2)cc1 the results were aSyn 5UTR inh -23.
CN(CC(=O)Nc1ccccc1Br)C(=O)CNC(=O)c1ccc(Oc2ccccc2)cc1 was read as aSyn 5UTR inh -32, KLF5 inhibitor -24 and IEC-6 tox 4.
`COc1ccc(/C=N/n2cnn(Cc3ccccc3Cl)c2=S)cc1` gave BaF3 parental 2, aSyn 5UTR inh 14, Ba/F3 V617F tox -2, KLF5 inhibitor -22, APP transl inh 80* and IEC-6 tox -4.
`O=C(C[n+]1ccccc1)c1ccc(-c2ccccc2)cc1` gave BaF3 parental 2, aSyn 5UTR inh -32, Ba/F3 V617F tox 0, KLF5 inhibitor -16, APP transl inh -10 and IEC-6 tox -6.
`O=C(NCCO)C(=O)NCC1OCCCN1S(=O)(=O)c1ccc2c(c1)OCCO2` (centres undefined) gave aSyn 5UTR inh 0, KLF5 inhibitor -46 and IEC-6 tox -9.
Screening COC(=O)c1ccccc1NC(=O)C1CC(=O)N(c2ccc(C)cc2)C1 (centres undefined) returned BaF3 parental 54*, aSyn 5UTR inh -2, Ba/F3 V617F tox -1, KLF5 inhibitor -37, APP transl inh 1 and IEC-6 tox -5.
Cc1ccc(OCC(=O)c2cc(C)n(-c3ccccc3)c2C)c([N+](=O)[O-])n1 was read as BaF3 parental 6, aSyn 5UTR inh 68*, Ba/F3 V617F tox -1, KLF5 inhibitor -19, APP transl inh 29 and IEC-6 tox 9.
CCCCCn1ccc(=N)cc1 was read as BaF3 parental 62*, aSyn 5UTR inh 19, Ba/F3 V617F tox 67*, KLF5 inhibitor -15, APP transl inh 7 and IEC-6 tox -5.
CCOC(=O)Cc1ccc(NC(=O)c2ccc([N+](=O)[O-])cc2)cc1 was read as BaF3 parental 33*, aSyn 5UTR inh -14, Ba/F3 V617F tox -2, KLF5 inhibitor -18, APP transl inh -3 and IEC-6 tox 4.
`Nc1cc(Cl)ccc1N1CCCCCC1` gave BaF3 parental 56*, aSyn 5UTR inh 4, Ba/F3 V617F tox 42*, KLF5 inhibitor -2, APP transl inh -10 and IEC-6 tox -2.
O=C(O)c1ccc(N/N=C/c2ccc3c(c2)OCO3)cc1 was read as BaF3 parental 5, aSyn 5UTR inh 94*, Ba/F3 V617F tox -1, KLF5 inhibitor 60, APP transl inh 31 and IEC-6 tox 1.
Cc1ccc(C(=O)N/C(=C\c2ccc(-c3ccc(Cl)cc3)o2)C(=O)NCCCN(C)C)cc1 was read as BaF3 parental 104*, aSyn 5UTR inh inconclusive, Ba/F3 V617F tox 16, KLF5 inhibitor -23, APP transl inh 2 and IEC-6 tox 44*.
For CCOc1ccc(S(=O)(=O)N2CCOCC2)cc1NS(=O)(=O)c1ccc(OC)c([N+](=O)[O-])c1 the results were aSyn 5UTR inh -10.
For O=c1c(Cl)nc2cc(Cl)ccc2n1CCNc1ncc(C(F)(F)F)cc1Cl the results were BaF3 parental 8, aSyn 5UTR inh 110*, Ba/F3 V617F tox 0, KLF5 inhibitor -33, APP transl inh -6 and IEC-6 tox -5.
`O=C(COc1ccc([N+](=O)[O-])cc1)NCc1cccnc1` gave BaF3 parental 10, aSyn 5UTR inh -20, Ba/F3 V617F tox 1, KLF5 inhibitor -63, APP transl inh -25 and IEC-6 tox -2.

Bioassay records deposited in PubChem by several laboratories.
